Reference: the supplement of paper PMC10681739

How the values were obtained:
ETS1 [1] = molecular target: T1, ETS1 (UniProt P14921); experiment: ETS1 binding intensity (PBM fluorescence), ETS1 alone (arbitrary fluorescence units); higher = stronger binding; conditions: ETS1 concentration 1 nM; RUNX1 concentration 0 nM
T1 sequence: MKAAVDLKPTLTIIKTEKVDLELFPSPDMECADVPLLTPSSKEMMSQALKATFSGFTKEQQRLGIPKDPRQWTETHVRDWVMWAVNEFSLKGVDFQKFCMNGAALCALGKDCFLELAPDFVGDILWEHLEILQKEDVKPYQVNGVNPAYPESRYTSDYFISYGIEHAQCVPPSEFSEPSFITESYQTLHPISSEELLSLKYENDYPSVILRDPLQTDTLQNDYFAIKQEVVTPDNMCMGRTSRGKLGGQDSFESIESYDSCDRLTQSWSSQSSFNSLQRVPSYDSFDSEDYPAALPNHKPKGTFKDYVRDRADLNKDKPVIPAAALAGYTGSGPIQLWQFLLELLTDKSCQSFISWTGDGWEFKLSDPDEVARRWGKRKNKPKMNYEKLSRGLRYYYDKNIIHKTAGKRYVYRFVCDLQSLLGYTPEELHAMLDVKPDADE

RUNX1 = RUNX1 (UniProt Q01196); experiment: RUNX1 binding intensity (PBM fluorescence), RUNX1 alone (arbitrary fluorescence units); higher = stronger binding; conditions: RUNX1 concentration 2 nM; ETS1 concentration 0 nM
Protocol: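 Cooperative gcPBM on 36-bp genomic probes with neighbouring ETS1 and RUNX1 sites. Recombinant human RUNX1 (2 nM) was incubated alone or with ETS1 (25 nM) and detected with anti-RUNX1 antibody plus Alexa488 secondary. Values are medians over 4 replicate spots; the RUNX1+ETS1 data were normalised to the RUNX1-only data. The probes sit in constant array flanks that are not printed.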

ETS1 [2] = molecular target: T1, ETS1; experiment: ETS1 binding intensity (PBM fluorescence) in presence of RUNX1, normalised to ETS1-only experiment (arbitrary fluorescence units); higher = stronger binding; conditions: ETS1 concentration 1 nM; RUNX1 concentration 25 nM
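Throughout, for RUNX1 binding intensity (PBM fluorescence), RUNX1 alone: Full-length recombinant human RUNX1 bound to double-stranded 36-bp genomic probes on a high-density microarray, scored as Alexa488 fluorescence per spot via anti-RUNX1 antibody, median of four replicate spots.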

Chain of RUNX1 (Q01196 whole entry): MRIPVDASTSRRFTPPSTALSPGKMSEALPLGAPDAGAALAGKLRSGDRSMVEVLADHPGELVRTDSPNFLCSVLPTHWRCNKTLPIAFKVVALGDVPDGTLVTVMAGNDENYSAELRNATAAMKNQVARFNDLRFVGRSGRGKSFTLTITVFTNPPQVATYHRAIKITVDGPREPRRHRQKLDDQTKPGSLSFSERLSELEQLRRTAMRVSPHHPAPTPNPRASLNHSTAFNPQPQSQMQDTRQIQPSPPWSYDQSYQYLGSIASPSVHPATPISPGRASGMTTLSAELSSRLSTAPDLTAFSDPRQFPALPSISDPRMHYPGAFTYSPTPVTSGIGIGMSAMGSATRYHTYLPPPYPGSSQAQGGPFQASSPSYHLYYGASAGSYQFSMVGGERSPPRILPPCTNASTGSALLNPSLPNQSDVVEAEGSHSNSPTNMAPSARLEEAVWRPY

Sequence	ETS1 binding intensity (ETS1 [1])	RUNX1 binding intensity (RUNX1)	ETS1 binding intensity (ETS1 [2])
TCATGCTGCTTCCTGCCCAACCCGCAGTTCCGATAA	890	1120	–
CCGGGACCGGAAGAGGGAGCCGTGGTTGCTGGAACT	3040	744	–
GGTTTTGGTAGGAAGGAAAGTGGTTTTCATAGGAAG	588	–	–
GCGGGGCGCAGGAAGCGGGGCGAAACCACTGTTGGC	1040	753	–
TCTTGCCCGGGTCGGAAATGGTGGTCACGAGCGCTT	1110	772	–
GGGAGGCCCCATCCTGTGTGGCTGTGGCTTTTGCCT	414	653	–
GGCCGGCTTCCGGGGCGGGTGGAAAGGAGCCACAAG	501	750	–
TCCCCTGTCTTCCGGAGGCTGCGGCGCAGCGGCGCA	403	–	–
AACAGTTGCATAGGAAGTGGTCAGCTCTCCTCCACC	1260	828	–
CAAAGCAACCCAAGGGGATGTGGTCACTGGGGTGAG	413	–	–
GCGCGGACAGAGAAAGGATGTGGTATAGCAGAAAGT	1500	727	–
ACTTCCAGGAAGCCCCATAGTCCAGAAACCCACACA	493	–	–
GGGGAAGAGGAAGCTGTGTCCGCGGTGCAAGGGGTT	533	–	–
CAAAGTGATGGGGGAAATGGTTGTGGTTTTGGGTGG	553	1180	–
AGTGGATAGCACTTCCTTCTCTTACCACAGTTCCTT	365	1020	–
GGGTTGGGTGCCGGATGCGGTGAGTGAGGTTCTCAT	2930	917	–
AAGCTGAAAAGGGGATGTGGTTGCCTGCCTGTGGGA	534	–	–
TTTTCCGACGGAAGCCTTACTGCCGCAAACGTCACT	556	–	–
GGCCGACGGGAAGTGTAGTCCGGCCTGCGGTCCGGG	801	704	–
GTTGGGGTGCGTGTAGGATGTGGTCTGGGATGATTA	599	1050	–
GGGCGCGACTTCCGGGGCGGCGGTTGCATCAGATTC	1580	774	1780
CCGCTGACATCCGCTTGGCCTGCGGCTTCTTTCTGT	715	1080	1030
ACTATTTTTAGACTTCCCCACCCCGCAGTTTCAAGG	601	1270	554
AGGGGAGGAACCAGGAAGTTGTGGTAAACTGTAGCA	2490	982	–

Sequence	ETS1 binding intensity (ETS1 [1])	RUNX1 binding intensity (RUNX1)	ETS1 binding intensity (ETS1 [2])
GTTCTCCACATCCTGTTCCGTAGCTGTGGTGCACCG	1600	3060	1780
ACAGGAAGTGTCTCTATAGAAACCAAACCACAGAAA	1270	935	7500
TGACATCCTCTGAGGCAGCAAGCTGCGGTGAAGTCT	400	704	561
GCAACTGAACAGGAAACTAAAAAACCACAACACTTA	1400	1900	15600
AGGGAGCCCTCCATTTCCTGCCCACATTTGTCACCT	2360	1240	2060
ACAGTCGCACCGGAAGCTGCCCGCGGTGTTGACACA	8580	700	11300
CCTCCCACCTTGGCAGGAAGCGGTTTATCAGATTAA	4250	810	7770
TCTGTTCTTCCTTTTCCTGTGCGGTGTGCCCCAAAC	628	1530	722
GCGAAAAACGCGGAAATGCGGTGGCGGCGGCCCGCT	885	721	1190
GGAACAGGAAAAGCCTCCGGCAGCCCCTGCGGGCGG	539	719	941
TCCTCCATGCAGGAAAACCTCTGTGGTCTGGGAGCT	438	867	1230
TACCAACAGGAATCTTTGGGGTCTAAACCGCAAACA	481	3800	2160
ACGGGGAAGAACGGAAGTGGTTTCCATGATGGTCTG	6420	831	9080
GGCTGTGCTTCAGGATGTGGTAATGCTTGGGAGGCG	990	780	4180
GTGGGGAGAGGCAGGAAACCGCTGCCGCCGACGGGG	3550	807	4730
GGCTGGCCTAGGAACTTCCGCCACAAGTCCCGCCCC	1860	822	2220
CCTCTGAGGCAGGAAGCTGCGGTGAAGTCTGAAGTT	3300	871	11800
ACCAGCAACGGAAATCAGATCTCTTGTGGTTATTAT	1480	994	7160
GAGTACAGGAAATGCAAAGTAAAACCACAGTGAGAT	1460	904	4550
GTCCCCGTAACAGGATGTGGTGAGCTGTTATACCAC	6710	802	–
TACTTCTTCCTGGCAGAGACCGGGAGTGCGGTCCGC	471	745	588
TTTTTTCCGCCTGTAGGGTCACATTGTGGTTGATTG	446	1000	725
AGTTGGTTCCTTCCGGTGGGTTTGTGGGTTTGGGGT	1420	870	–
CTCATTGACAGGAAGTCTAACCACAGGCTTAGGCCC	3730	1400	–

Sequence	ETS1 binding intensity (ETS1 [1])	RUNX1 binding intensity (RUNX1)	ETS1 binding intensity (ETS1 [2])
AAAGTTGTATAGTGAGGATGTGGTCAAGAACTCACC	577	1010	4380
TCCAGGCATTTCCCCCATGTTGGCTCACCGCACTAT	416	1260	594
TACTAGTTTGGGGCATCCTGTGGTATAGGGGAAGCA	4100	797	4560
TGCATGCAACAGGAAGTGGGGTGTGGTTTGTTCTGG	11600	760	39100
CGGTGGCTTCCGGCCCATGGCGGTGGTTGGTGACTC	807	770	953
GTGCCTCACCGCTTCCGGCGCTGCGGGATGACGTCA	2390	786	4720
GGCGGATGGGGAGAAGAGAGTGGCTGTGGTCTCTGG	371	861	491
AAGAGGAAATAAATACCAGAGTGAACCCACAAACCT	441	892	943
GGCCAGGCAGGAAGTCCCGCGCCACAAGCGGCCGTC	3050	758	3300
CAGTGGCTAAGGATCCGGTGTTGCGGTGATACATGA	430	804	643
GTAGAGACAGGAAATTATGTTGGTTTTCTTGCAGAA	3530	724	3800
TGCACCCGCCACTTCCGCATCGAACCGCCGCTTCAA	1100	1030	1140
CTTTTCCATGCAGGAAGTGGTTTTTAGAGTGTAGAG	7750	896	20100
CTCTAGAGGCTTCCTGCCCAACCACCAAGAAAAAGC	598	817	668
ACAACCCGGAAGTTGGCGCAGCGCGGTTGCCAATGG	4350	671	4910
AGCTCTGCCAGGAAGTGAGAACCACAGGCCTCCCCT	1570	837	3140
GCAGAGAGGAGGGGATGTGGTTTCACAGCTTGCTCC	422	835	1720
GTGAGTCACTTCCTGACCATGTGGGTTTTTGGTACG	568	823	937
TTAAGGAGCTTCCGGGGCCGCGGGTAGAGGCGGGTG	629	676	741
GGACACAGGCTTCCGCGTTACCGACACCGCGTGGGG	451	837	311
GGCGGCTTCCGGGATCTGCCTGGCGGTTGCTTTGTC	568	729	525
GCCGTGGGTACGACCGGAAGCCGCAGGTGGGTGAAG	18000	772	35000
TGGTGCCAAACATCCGCTAGCCACAGAAAAACCGAC	778	826	1170
AGAAGGAACTACACAGGAAACCCACTGCCTCGATGG	2430	691	1640

Sequence	ETS1 binding intensity (ETS1 [1])	RUNX1 binding intensity (RUNX1)	ETS1 binding intensity (ETS1 [2])
AGTTTCTCAGCTTCCTGTGTGGTTTTCTTGATCTGC	1480	1620	2630
GATGAAAGAGGAAGTTCTCAAACCACCTTGCCAGTG	1170	768	1490
CCGCGCACCCGGAACTACCTCCCGACCCGCATCCCC	562	1290	592
CCGGCAGGAAGTTAGCATGGGCGGACCACACGGGGG	1400	1470	1530
TCATAAGGAAGTGGAGTGTAGTAACCACAGGCCCCG	417	829	1100
CGGGGCTTCCGGCGCGCTGCCTTGTGGGCACGGTAG	591	711	611
GAGCTGCTCCGGAAGGGTGGTGTGTGGTCAACCTTG	759	876	1520
TGAGTCACAGAGACAGGATGTGGTGCAGGGGGTATT	7580	718	13500
TGGGCAAGATATCCTGGAAGTGGTTAAAAAAAATTA	687	739	1050
GTGGCTATGGGAAGTGGGGTGCGGTTTCTGCCGGGG	554	1340	3070
TTTACAGGAAATATCCAGAACAGGTAAACCCACAGA	778	796	1630
TTGAGGGGAAGGGGAGGAAGTGGTCATTGGAACTTG	2530	776	3150
GCAGGGGCCCATTTCCTGCCACAAGCCCACACAGGA	1390	749	1280
AGGAGCCGGAAGTCCCGCCCACGCACCCCCCGCAGG	5260	857	8270
TGGTGGCTATTTCCTCTCCCGCTGTGGTCCCTGGAG	563	728	535
GCAGGGACCGGAAGTCCATGGCTCTGCCGCAACCCT	13400	738	13700
TCGCTTCCGGTGTCGGTTACAGACTGTGGTTGCCAT	3090	906	6190
AACAGAGACCCGGAAGTTGTGGGACGAAGCCAGGAC	4960	810	6420
TGGGGACAGGAAATGTTTACTGCCTGTGGCTTGCTG	3340	705	4240
AGGAGTGTCACTTCCTCTTTCCTCACCACAGCCTCC	1100	1040	1440
CCGCGCCGCTTCCTCCAGACACCGCAAGGGGGTGCT	325	893	446
GCAACAGCGATCCCCGGAAACCACAAGGCGAGATGT	1660	1680	5080
CCCAGCCGAGGGAGGAAGCCTGCGGTCACTGCCATC	402	1640	2740
CTCATCAGTCATCCGGCTGGACCGCAGGAGCTCTCC	403	933	500
